Assay results taken from the supplement of paper PMC10849652.
Of roughly 8,800 targets only a part is listed; those with a hit were picked by preference. About 0.5% of all pairs of compound and target were hits. Values without a mark were called inactive.

Tests used:
Assay in all cases: log2 fold change, soluble protein after heating vs DMSO (PISA); higher = thermal stabilisation; K562 lysate, 10 uM; active = over 0.2 and 3.5 SD of the protein, either way, in both replicates (recomputed)
[1] = compound: C#Cc1cccc(Nc2ncnc3cc(OCCOC)c(OCCOC)cc23)c1 [erlotinib]
Method in brief: (§1)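 K562 pellets were dounce-homogenised in PBS pH 7.4 containing 1 mM MgCl2, and the crude extract, at 1 mg/mL protein, was exposed to 10 μM compound for 30 min. Aliquots were heated for 3 min across 48°C-58°C, pooled, brought to 0.5% NP-40 at 4°C and spun at 21,000xg for 90 min, with the supernatant taken as soluble protein. TMTpro 16plex LC-MS/MS with equalised channel sums quantified that protein. Values are log-two fold changes in thermal stability relative to solvent controls, taken from duplicates.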

[2] = compound: C/C(=N\NC(=O)C1=CC(=CC=C1)S(=O)(=O)N2CCOCC2)/C3=C(C=CC(=C3)Cl)O
Method in brief: as §1

[3] = compound: C1=CC(=CC=C1C2=NC3=C(N2)C=C(C=C3)C(=O)N)OC4=CC=C(C=C4)Cl
Method in brief: as §1

[4] = compound: C1=CC2=C(C=CC(=C2)/C=C\3/C(=O)NC(=NCC4=CC=CS4)S3)N=C1
Method in brief: as §1

[5] = compound: C1=CC2=NC=CN=C2C=C1/C=C/3\C(=O)NC(=O)S3
Method in brief: as §1

[6] = compound: C1=CC=C(C=C1)C2=NC(=C(N2)C3=CC=NC=C3)C4=CC(=C(C=C4)Cl)O
Method in brief: as §1

[7] = compound: C1=CC=C2C(=C1)C3=NNC4=CC=CC(=C43)C2=O
Method in brief: as §1

[8] = compound: C1CCN(C1)C(=O)NC2=CC=CC(=C2)NC3=NC=C(C(=N3)NCCC4=CN=CN4)Br
Method in brief: as §1

[9] = compound: C1CN(CCC1(CC2=CC=C(C=C2)Cl)N)C3=NC=NC4=C3C=CN4
Method in brief: as §1

[10] = compound: C1COCCN1CCN2C3=CC=CC=C3N=C2NC(=O)C4=CC(=CC=C4)[N+](=O)[O-] [IRAK-1-4 Inhibitor I]
Method in brief: as §1

MTA2 (UniProt O94776)
UniProt O94776, sequence (O94776 whole entry, looked up): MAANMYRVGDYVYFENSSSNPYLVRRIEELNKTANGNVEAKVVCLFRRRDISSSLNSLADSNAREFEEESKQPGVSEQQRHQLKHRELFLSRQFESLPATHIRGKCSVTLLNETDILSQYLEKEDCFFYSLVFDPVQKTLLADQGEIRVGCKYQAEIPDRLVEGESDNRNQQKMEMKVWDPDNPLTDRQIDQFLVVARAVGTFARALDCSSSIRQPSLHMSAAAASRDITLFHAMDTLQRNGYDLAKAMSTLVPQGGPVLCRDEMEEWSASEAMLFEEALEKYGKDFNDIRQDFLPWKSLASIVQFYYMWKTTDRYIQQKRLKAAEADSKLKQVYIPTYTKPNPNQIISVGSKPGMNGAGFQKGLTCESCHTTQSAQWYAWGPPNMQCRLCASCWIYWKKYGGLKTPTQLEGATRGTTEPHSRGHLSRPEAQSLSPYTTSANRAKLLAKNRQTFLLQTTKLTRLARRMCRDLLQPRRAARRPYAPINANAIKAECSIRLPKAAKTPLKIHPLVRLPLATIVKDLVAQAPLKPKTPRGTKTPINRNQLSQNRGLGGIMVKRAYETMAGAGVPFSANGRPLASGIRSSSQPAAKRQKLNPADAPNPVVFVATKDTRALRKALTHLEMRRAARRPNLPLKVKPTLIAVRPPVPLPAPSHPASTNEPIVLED
log2 fold change [1]: -0.025
log2 fold change [2]: -0.017
log2 fold change [3]: 0.019
log2 fold change [4]: 0.013
log2 fold change [5]: -0.012
log2 fold change [6]: -0.015
log2 fold change [7]: -0.023
log2 fold change [8]: -0.007
log2 fold change [9]: 0.021
log2 fold change [10]: -0.005

MYCBP (UniProt Q99417)
UniProt Q99417, sequence (Q99417 whole entry, looked up): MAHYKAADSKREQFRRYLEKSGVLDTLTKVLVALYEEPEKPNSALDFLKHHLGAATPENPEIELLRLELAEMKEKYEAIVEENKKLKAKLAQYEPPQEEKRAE
log2 fold change [1]: 0.007
log2 fold change [2]: -0.001
log2 fold change [3]: 0.011
log2 fold change [4]: 0.007
log2 fold change [5]: 0
log2 fold change [6]: 0.019
log2 fold change [7]: 0
log2 fold change [8]: 0.024
log2 fold change [9]: 0.076
log2 fold change [10]: 0.04

OTC (UniProt P00480)
log2 fold change [1]: 0.09
log2 fold change [2]: 0.138
log2 fold change [3]: -0.096
log2 fold change [4]: -0.121
log2 fold change [5]: -0.049
log2 fold change [6]: -0.074
log2 fold change [7]: -0.069
log2 fold change [8]: -0.074
log2 fold change [9]: -0.095
log2 fold change [10]: 0.125

MYO1D (UniProt O94832)
log2 fold change [1]: 0.01
log2 fold change [2]: -0.064
log2 fold change [3]: -0.022
log2 fold change [4]: 0.004
log2 fold change [5]: 0.006
log2 fold change [6]: 0.01
log2 fold change [7]: -0.083
log2 fold change [8]: 0.015
log2 fold change [9]: 0.031
log2 fold change [10]: -0.027

NUP205 (UniProt Q92621)
log2 fold change [1]: 0.03
log2 fold change [2]: -0.022
log2 fold change [3]: -0.018
log2 fold change [4]: 0.049
log2 fold change [5]: -0.008
log2 fold change [6]: -0.013
log2 fold change [7]: -0.06
log2 fold change [8]: -0.009
log2 fold change [9]: 0.035
log2 fold change [10]: 0.005

NUDT4 (UniProt Q9NZJ9)
log2 fold change [1]: -0.043
log2 fold change [2]: 0.233
log2 fold change [3]: -0.022
log2 fold change [4]: 0.07
log2 fold change [5]: -0.055
log2 fold change [6]: -0.009
log2 fold change [7]: 0.039
log2 fold change [8]: 0.059
log2 fold change [9]: 0.026
log2 fold change [10]: -0.026

NIPSNAP3A (UniProt Q9UFN0)
UniProt Q9UFN0, sequence (Q9UFN0 whole entry, looked up): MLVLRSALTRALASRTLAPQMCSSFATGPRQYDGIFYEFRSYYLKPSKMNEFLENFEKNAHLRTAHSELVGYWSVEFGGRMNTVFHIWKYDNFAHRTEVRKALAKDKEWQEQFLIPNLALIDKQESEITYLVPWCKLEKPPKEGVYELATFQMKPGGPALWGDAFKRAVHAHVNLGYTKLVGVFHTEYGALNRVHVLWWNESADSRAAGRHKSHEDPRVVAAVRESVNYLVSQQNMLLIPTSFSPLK
log2 fold change [1]: 0.008
log2 fold change [2]: -0.014
log2 fold change [3]: 0.062
log2 fold change [4]: -0.03
log2 fold change [5]: 0.012
log2 fold change [6]: 0.003
log2 fold change [7]: 0.015
log2 fold change [8]: -0.012
log2 fold change [9]: 0.002
log2 fold change [10]: 0.015

NSA2 (UniProt O95478)
log2 fold change [1]: -0.015
log2 fold change [2]: -0.15
log2 fold change [3]: 0.009
log2 fold change [4]: -0.102
log2 fold change [5]: -0.05
log2 fold change [6]: -0.002
log2 fold change [7]: -0.016
log2 fold change [8]: 0.157
log2 fold change [9]: 0.109
log2 fold change [10]: -0.006

NCAPD2 (UniProt Q15021)
UniProt Q15021, sequence (Q15021 whole entry, looked up): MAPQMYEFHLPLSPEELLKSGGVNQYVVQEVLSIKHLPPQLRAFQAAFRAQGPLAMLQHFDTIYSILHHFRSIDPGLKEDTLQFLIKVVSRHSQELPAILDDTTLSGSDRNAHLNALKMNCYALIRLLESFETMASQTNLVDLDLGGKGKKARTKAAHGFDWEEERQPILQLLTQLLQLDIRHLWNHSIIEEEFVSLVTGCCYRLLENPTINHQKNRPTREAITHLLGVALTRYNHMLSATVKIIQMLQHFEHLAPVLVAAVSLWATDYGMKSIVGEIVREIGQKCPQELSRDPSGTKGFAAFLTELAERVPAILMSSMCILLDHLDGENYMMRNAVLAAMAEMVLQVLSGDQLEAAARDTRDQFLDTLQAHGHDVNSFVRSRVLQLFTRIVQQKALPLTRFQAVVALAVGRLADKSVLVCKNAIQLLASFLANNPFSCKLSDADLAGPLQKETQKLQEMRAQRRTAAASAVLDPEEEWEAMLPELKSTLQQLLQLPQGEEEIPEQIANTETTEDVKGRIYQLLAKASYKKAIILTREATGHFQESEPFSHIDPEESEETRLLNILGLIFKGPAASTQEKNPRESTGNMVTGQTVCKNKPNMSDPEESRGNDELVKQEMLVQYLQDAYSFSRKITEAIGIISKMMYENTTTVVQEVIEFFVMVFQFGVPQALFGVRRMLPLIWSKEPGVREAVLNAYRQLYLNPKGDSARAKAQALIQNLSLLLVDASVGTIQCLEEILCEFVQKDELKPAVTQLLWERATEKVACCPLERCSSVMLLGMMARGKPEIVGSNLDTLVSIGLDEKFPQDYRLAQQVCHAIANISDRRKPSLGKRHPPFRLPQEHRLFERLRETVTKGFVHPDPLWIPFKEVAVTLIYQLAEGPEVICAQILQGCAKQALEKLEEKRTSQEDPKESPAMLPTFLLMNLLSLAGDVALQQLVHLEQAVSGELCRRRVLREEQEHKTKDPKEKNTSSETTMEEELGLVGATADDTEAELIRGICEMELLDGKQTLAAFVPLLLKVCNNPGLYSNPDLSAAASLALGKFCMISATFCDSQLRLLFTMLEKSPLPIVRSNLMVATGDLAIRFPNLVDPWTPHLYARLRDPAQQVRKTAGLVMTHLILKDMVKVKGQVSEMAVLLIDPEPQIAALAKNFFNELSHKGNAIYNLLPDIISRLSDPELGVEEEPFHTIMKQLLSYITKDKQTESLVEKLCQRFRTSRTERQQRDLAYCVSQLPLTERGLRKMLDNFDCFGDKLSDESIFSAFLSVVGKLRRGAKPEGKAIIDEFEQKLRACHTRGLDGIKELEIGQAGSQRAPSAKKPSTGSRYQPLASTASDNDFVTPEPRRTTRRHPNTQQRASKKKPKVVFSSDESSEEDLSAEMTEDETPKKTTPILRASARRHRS
log2 fold change [1]: 0.011
log2 fold change [2]: 0.011
log2 fold change [3]: -0.005
log2 fold change [4]: 0.032
log2 fold change [5]: -0.009
log2 fold change [6]: -0.016
log2 fold change [7]: -0.025
log2 fold change [8]: -0.007
log2 fold change [9]: -0.005
log2 fold change [10]: -0.001

NARS2 (UniProt Q96I59)
log2 fold change [1]: -0.027
log2 fold change [2]: -0.034
log2 fold change [3]: -0.045
log2 fold change [4]: 0.031
log2 fold change [5]: 0.022
log2 fold change [6]: -0.021
log2 fold change [7]: -0.04
log2 fold change [8]: 0.027
log2 fold change [9]: -0.027
log2 fold change [10]: -0.088

PARP14 (UniProt Q460N5)
log2 fold change [1]: 0.06
log2 fold change [2]: -0.037
log2 fold change [3]: 0.012
log2 fold change [4]: -0.032
log2 fold change [5]: 0.081
log2 fold change [6]: 0.005
log2 fold change [7]: -0.166
log2 fold change [8]: -0.025
log2 fold change [9]: 0.062
log2 fold change [10]: -0.095

NUP210 (UniProt Q8TEM1)
log2 fold change [1]: -0.018
log2 fold change [2]: -0.019
log2 fold change [3]: -0.049
log2 fold change [4]: 0.036
log2 fold change [5]: -0.004
log2 fold change [6]: -0.046
log2 fold change [7]: -0.157
log2 fold change [8]: -0.008
log2 fold change [9]: -0.001
log2 fold change [10]: -0.009

NCAPH (UniProt Q15003)
UniProt Q15003, sequence (Q15003 whole entry, looked up): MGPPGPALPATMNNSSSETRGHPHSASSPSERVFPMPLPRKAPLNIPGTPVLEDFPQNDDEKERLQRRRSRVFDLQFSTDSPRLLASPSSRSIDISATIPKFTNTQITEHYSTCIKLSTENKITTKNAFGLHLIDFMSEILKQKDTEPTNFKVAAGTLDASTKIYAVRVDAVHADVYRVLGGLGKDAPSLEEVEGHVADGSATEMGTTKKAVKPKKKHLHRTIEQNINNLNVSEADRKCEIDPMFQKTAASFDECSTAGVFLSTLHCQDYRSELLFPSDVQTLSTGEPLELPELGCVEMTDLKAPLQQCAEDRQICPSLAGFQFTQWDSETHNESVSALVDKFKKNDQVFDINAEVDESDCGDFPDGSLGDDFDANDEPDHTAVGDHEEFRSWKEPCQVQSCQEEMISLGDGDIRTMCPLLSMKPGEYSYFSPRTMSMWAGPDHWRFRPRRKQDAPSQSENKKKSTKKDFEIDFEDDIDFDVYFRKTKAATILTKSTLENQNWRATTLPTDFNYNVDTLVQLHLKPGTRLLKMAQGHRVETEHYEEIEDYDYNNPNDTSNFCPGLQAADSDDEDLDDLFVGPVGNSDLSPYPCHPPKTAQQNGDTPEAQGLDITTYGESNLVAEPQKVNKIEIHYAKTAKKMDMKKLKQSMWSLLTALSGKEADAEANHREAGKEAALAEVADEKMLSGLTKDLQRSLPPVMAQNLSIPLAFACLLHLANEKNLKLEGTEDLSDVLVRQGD
log2 fold change [1]: 0.036
log2 fold change [2]: -0.008
log2 fold change [3]: -0.006
log2 fold change [4]: -0.007
log2 fold change [5]: -0.002
log2 fold change [6]: -0.012
log2 fold change [7]: -0.063
log2 fold change [8]: -0.008
log2 fold change [9]: -0.018
log2 fold change [10]: 0

NCAPG2 (UniProt Q86XI2)
log2 fold change [1]: 0.023
log2 fold change [2]: -0.026
log2 fold change [3]: -0.019
log2 fold change [4]: 0.001
log2 fold change [5]: 0.006
log2 fold change [6]: -0.004
log2 fold change [7]: -0.026
log2 fold change [8]: 0.023
log2 fold change [9]: -0.016
log2 fold change [10]: 0.004

PAFAH1B3 (UniProt Q15102)
UniProt Q15102, sequence (Q15102 whole entry, looked up): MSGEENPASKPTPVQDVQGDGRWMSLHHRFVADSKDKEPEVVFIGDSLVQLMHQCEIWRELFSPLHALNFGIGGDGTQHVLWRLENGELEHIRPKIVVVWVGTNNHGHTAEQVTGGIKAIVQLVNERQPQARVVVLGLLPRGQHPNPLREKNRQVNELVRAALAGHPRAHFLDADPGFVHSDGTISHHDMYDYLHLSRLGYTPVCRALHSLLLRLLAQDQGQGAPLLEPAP
log2 fold change [1]: 0.037
log2 fold change [2]: 0.032
log2 fold change [3]: -0.017
log2 fold change [4]: -0.017
log2 fold change [5]: 0.022
log2 fold change [6]: -0.009
log2 fold change [7]: 0.005
log2 fold change [8]: 0.025
log2 fold change [9]: 0.027
log2 fold change [10]: 0.005

MVB12A (UniProt Q96EY5)
log2 fold change [1]: 0.027
log2 fold change [2]: -0.049
log2 fold change [3]: 0.022
log2 fold change [4]: -0.001
log2 fold change [5]: -0.024
log2 fold change [6]: -0.001
log2 fold change [7]: -0.046
log2 fold change [8]: -0.089
log2 fold change [9]: -0.003
log2 fold change [10]: -0.001

NCAPH2 (UniProt Q6IBW4)
log2 fold change [1]: -0.031
log2 fold change [2]: -0.085
log2 fold change [3]: 0.011
log2 fold change [4]: -0.012
log2 fold change [5]: 0.026
log2 fold change [6]: 0
log2 fold change [7]: -0.005
log2 fold change [8]: -0.038
log2 fold change [9]: 0.042
log2 fold change [10]: 0.009

OSBPL6 isoform 5 (UniProt Q9BZF3)
log2 fold change [1]: 0.182
log2 fold change [2]: 0.398 (active)
log2 fold change [3]: 0.09
log2 fold change [4]: -0.006
log2 fold change [5]: -0.012
log2 fold change [6]: 0.257
log2 fold change [7]: 0.107
log2 fold change [8]: -0.029
log2 fold change [9]: -0.015
log2 fold change [10]: -0.08

NUP160 (UniProt Q12769)
log2 fold change [1]: 0.038
log2 fold change [2]: 0.041
log2 fold change [3]: -0.033
log2 fold change [4]: -0.006
log2 fold change [5]: 0.038
log2 fold change [6]: -0.012
log2 fold change [7]: -0.075
log2 fold change [8]: -0.029
log2 fold change [9]: 0.015
log2 fold change [10]: -0.013

NOC2L (UniProt Q9Y3T9)
log2 fold change [1]: -0.036
log2 fold change [2]: -0.013
log2 fold change [3]: -0.018
log2 fold change [4]: -0.029
log2 fold change [5]: 0.027
log2 fold change [6]: 0.031
log2 fold change [7]: 0.077
log2 fold change [8]: -0.009
log2 fold change [9]: -0.004
log2 fold change [10]: -0.046

N4BP2 (UniProt Q86UW6)
log2 fold change [1]: 0.04
log2 fold change [2]: -0.029
log2 fold change [3]: -0.09
log2 fold change [4]: 0.069
log2 fold change [5]: -0.015
log2 fold change [6]: 0.001
log2 fold change [7]: 0.106
log2 fold change [8]: -0.021
log2 fold change [9]: -0.068
log2 fold change [10]: -0.022

NADK2 (UniProt Q4G0N4)
log2 fold change [1]: 0.005
log2 fold change [2]: -0.024
log2 fold change [3]: 0.011
log2 fold change [4]: 0.104
log2 fold change [5]: -0.026
log2 fold change [6]: -0.003
log2 fold change [7]: -0.017
log2 fold change [8]: -0.019
log2 fold change [9]: 0.031
log2 fold change [10]: 0.025

NCAPD3 (UniProt P42695)
log2 fold change [1]: 0.023
log2 fold change [2]: 0.021
log2 fold change [3]: -0.012
log2 fold change [4]: 0.006
log2 fold change [5]: -0.003
log2 fold change [6]: 0.012
log2 fold change [7]: -0.043
log2 fold change [8]: -0.004
log2 fold change [9]: 0.042
log2 fold change [10]: 0.03

NSL1 (UniProt Q96IY1)
UniProt Q96IY1, sequence (Q96IY1 whole entry, looked up): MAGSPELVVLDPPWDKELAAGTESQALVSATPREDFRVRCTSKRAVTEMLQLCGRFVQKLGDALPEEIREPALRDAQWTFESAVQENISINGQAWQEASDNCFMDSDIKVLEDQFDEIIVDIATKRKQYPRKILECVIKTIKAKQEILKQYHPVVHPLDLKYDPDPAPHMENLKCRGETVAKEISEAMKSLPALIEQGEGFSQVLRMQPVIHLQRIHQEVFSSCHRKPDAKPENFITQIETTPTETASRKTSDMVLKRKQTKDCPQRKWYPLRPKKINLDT
log2 fold change [1]: 0.01
log2 fold change [2]: -0.004
log2 fold change [3]: 0.015
log2 fold change [4]: -0.001
log2 fold change [5]: -0.002
log2 fold change [6]: 0.01
log2 fold change [7]: 0.077
log2 fold change [8]: 0.001
log2 fold change [9]: -0.015
log2 fold change [10]: 0.026

NUSAP1 (UniProt Q9BXS6)
log2 fold change [1]: -0.011
log2 fold change [2]: -0.466
log2 fold change [3]: 0.025
log2 fold change [4]: -0.008
log2 fold change [5]: -0.033
log2 fold change [6]: 0.008
log2 fold change [7]: 0.035
log2 fold change [8]: 0.012
log2 fold change [9]: 0.001
log2 fold change [10]: -0.005

PAK4 (UniProt O96013)
log2 fold change [1]: 0
log2 fold change [2]: -0.076
log2 fold change [3]: 0.072
log2 fold change [4]: 0.052
log2 fold change [5]: -0.006
log2 fold change [6]: -0.005
log2 fold change [7]: 0.335
log2 fold change [8]: 0.469
log2 fold change [9]: 0.124
log2 fold change [10]: -0.044

MYH11 isoform 2 (UniProt P35749)
log2 fold change [1]: -0.015
log2 fold change [2]: 0.035
log2 fold change [3]: 0.027
log2 fold change [4]: -0.002
log2 fold change [5]: -0.092
log2 fold change [6]: 0.142
log2 fold change [7]: -0.038
log2 fold change [8]: -0.036
log2 fold change [9]: 0.047
log2 fold change [10]: 0.013

PAXBP1 (UniProt Q9Y5B6)
UniProt Q9Y5B6, sequence (Q9Y5B6 whole entry, looked up): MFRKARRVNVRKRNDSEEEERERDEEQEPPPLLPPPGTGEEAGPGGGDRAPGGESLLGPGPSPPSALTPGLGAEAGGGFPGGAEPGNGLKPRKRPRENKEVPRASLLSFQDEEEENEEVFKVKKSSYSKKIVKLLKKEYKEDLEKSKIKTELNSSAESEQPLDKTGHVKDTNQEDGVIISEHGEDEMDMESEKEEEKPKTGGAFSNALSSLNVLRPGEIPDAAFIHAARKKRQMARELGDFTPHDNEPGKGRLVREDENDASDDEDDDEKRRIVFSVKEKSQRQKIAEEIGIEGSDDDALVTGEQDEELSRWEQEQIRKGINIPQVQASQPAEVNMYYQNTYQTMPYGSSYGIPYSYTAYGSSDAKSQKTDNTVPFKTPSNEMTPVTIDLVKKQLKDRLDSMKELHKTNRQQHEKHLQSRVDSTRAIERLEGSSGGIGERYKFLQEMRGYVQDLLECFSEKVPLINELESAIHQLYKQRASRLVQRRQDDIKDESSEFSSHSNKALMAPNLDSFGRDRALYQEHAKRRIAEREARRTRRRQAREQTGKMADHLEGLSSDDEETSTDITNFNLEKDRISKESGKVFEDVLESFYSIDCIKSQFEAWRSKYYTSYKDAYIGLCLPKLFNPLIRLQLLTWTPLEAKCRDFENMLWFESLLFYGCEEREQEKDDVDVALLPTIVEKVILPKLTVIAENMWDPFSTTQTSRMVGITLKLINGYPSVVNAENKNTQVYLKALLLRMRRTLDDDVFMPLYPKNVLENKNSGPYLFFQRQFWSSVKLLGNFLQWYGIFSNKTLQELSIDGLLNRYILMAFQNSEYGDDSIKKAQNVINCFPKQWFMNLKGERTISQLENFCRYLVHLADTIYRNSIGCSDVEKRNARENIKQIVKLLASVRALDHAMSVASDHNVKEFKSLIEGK
log2 fold change [1]: 0.019
log2 fold change [2]: -0.035
log2 fold change [3]: 0.025
log2 fold change [4]: -0.01
log2 fold change [5]: 0.018
log2 fold change [6]: 0.026
log2 fold change [7]: -0.04
log2 fold change [8]: -0.022
log2 fold change [9]: 0.029
log2 fold change [10]: 0.013

NUP188 (UniProt Q5SRE5)
log2 fold change [1]: 0.066
log2 fold change [2]: 0.011
log2 fold change [3]: -0.01
log2 fold change [4]: 0.004
log2 fold change [5]: -0.007
log2 fold change [6]: -0.03
log2 fold change [7]: -0.034
log2 fold change [8]: 0.027
log2 fold change [9]: -0.003
log2 fold change [10]: 0.023

NAA30 (UniProt Q147X3)
UniProt Q147X3, sequence (Q147X3 whole entry, looked up): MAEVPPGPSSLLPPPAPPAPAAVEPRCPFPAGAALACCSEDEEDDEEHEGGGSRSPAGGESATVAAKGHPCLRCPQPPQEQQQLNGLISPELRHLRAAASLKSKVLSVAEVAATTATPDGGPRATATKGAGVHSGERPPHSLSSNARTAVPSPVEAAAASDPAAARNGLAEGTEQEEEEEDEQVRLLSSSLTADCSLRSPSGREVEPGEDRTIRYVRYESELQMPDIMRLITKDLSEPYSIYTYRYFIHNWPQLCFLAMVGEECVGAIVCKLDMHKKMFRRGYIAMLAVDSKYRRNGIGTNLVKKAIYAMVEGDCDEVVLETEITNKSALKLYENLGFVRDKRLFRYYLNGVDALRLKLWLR
log2 fold change [1]: 0.015
log2 fold change [2]: -0.027
log2 fold change [3]: 0.061
log2 fold change [4]: 0.026
log2 fold change [5]: -0.007
log2 fold change [6]: -0.046
log2 fold change [7]: -0.038
log2 fold change [8]: -0.088
log2 fold change [9]: -0.031
log2 fold change [10]: 0.085
